# Assay results reported in ChEMBL document CHEMBL3988442, “University of Dundee, Small-Polar-MMV Screening Library” (2021).
# In all, about 48,000 compounds went through this assay and about 13,000 (27%) showed an effect of 50% or more. This is one part of the list.
# Test system: Wolbachia pipientis
# Test: Anti-Wolbachia Cell-Based Screen
# Format: functional
# Design: scale not given: in the data most compounds retested in dose-response had high values
# Settings: 5 µM
row,Structure (SMILES),Percent Effect [%]
1,CCc1noc(C(C)N2CCC(NC(=O)c3ccc(C)s3)CC2)n1 (stereo not drawn),-3.823
2,Cc1ccc2nc(C3CCCN3Cc3scnc3C)[nH]c2c1 (stereo not drawn),-7.773
3,CC(NCc1ccncc1)c1ccc(N2CCN(C)CC2)c(F)c1.Cl (stereo not drawn),1.312
4,O=C(O)CC1CN(S(=O)(=O)c2cccc(F)c2)c2ccccc21 (stereo not drawn),-14.9
5,O=C1N(CCCc2ccccc2)CCCC1(O)CNCc1ccccc1 (stereo not drawn),-2.179
6,C=C(C)COc1ccccc1C(=O)NCCc1nncn1C,-0.8083
7,Cc1cc(C(=O)N2CCC(c3nnc(Cn4ccnc4)n3C)CC2)cs1,95.2
8,CN(CC(=O)N1CCC(Oc2ccc(C(F)(F)F)cn2)CC1)S(C)(=O)=O,103.2
9,CC(=O)N1CCCC(c2nc(N(C)C)ncc2-c2ccccc2)C1 (stereo not drawn),94.88
10,NC(=O)C1CCN(C(=O)NCc2ccccc2Cn2ccnc2)CC1,-2.267
11,COc1ccc(CN2CCOC[C@H](OCC(=O)N(C)C)C2)cc1,-7.108
12,Cc1ccoc1CNC(C)c1nnc2n1CCCC2 (stereo not drawn),-17.53
13,Cc1cc(CN2C[C@@H](C)[C@@]3(CCN(CC(=O)N(C)C)C3=O)C2)oc1C.O=C(O)C(F)(F)F,15.48
14,COCCN1CCc2c(c(COc3cccnc3)nn2C)C1.O=C(O)C(F)(F)F.O=C(O)C(F)(F)F,96.91
15,O=C(NCCc1ccncc1)c1ccc(N2CCOCC2)cc1,-6.093
16,CC(NC(=O)N1CCC(n2cncn2)CC1)c1ccc(F)cc1F (stereo not drawn),-3.93
17,Cc1nn(C)c(N2CCOCC2)c1CNCc1ccnc(N(C)C)c1,-0.1268
18,NC(=O)N1CCCC(C(=O)N2CCN(c3nsc4ccccc34)CC2)C1 (stereo not drawn),111.8
19,CC(=O)Nc1nc2c(s1)C1(CCCC1)Nc1ccccc1S2,63.28
20,O=C(Nc1ccccc1)C1CN(Cc2cccs2)CC12CCOCC2 (stereo not drawn),0.5273
21,Cc1ccc(NCc2cn3c(n2)CN(Cc2ccc(C)o2)CC3)nn1.O=C(O)C(F)(F)F.O=C(O)C(F)(F)F,-14.5
22,CC(=O)c1ccc(N2CCC3(CCC(=O)N(C4CC4)C3)CC2)nc1,5.2
23,CCCN(Cc1cccnc1)Cc1ccc(C2CCCCO2)o1 (stereo not drawn),8.313
24,Cc1csc2c(C3CCCN(C(=O)CCn4ccnc4)C3)nc(C)n12 (stereo not drawn),85.68
25,CN(CCc1cn[nH]c1)Cc1nc(Cc2cccc(F)c2)no1,-20.63
26,COc1cc(-c2nc3c([nH]2)CCCNC3=O)ccc1OC(C)C,84.8

row,Structure (SMILES),Percent Effect [%]
1,Cc1nn(-c2cc(Cl)cc(Cl)c2)c(C)c1CCC(=O)O,123.3
2,CSc1ccc(CNc2ccccc2CN2CCC(O)CC2)cc1,-4.512
3,O=C1N[C@H]2OCCC[C@H]2[C@H](c2ccccc2)N1,111.8
4,CC(C)Oc1ccc(C(=O)NCc2ccc3c(c2)CCCN3C)cn1,82.05
5,CC(=O)N1N=C(c2cccs2)OC1C(=O)NCc1ccc(C)o1 (stereo not drawn),124.5
6,COCc1cc(C[C@@H]2CC[C@H](O)[C@@H](CN(CC(C)C)CC(C)C)O2)no1,-3.447
7,O=C(O)C(F)(F)F.O=C(c1cnccn1)N1CCC(F)(F)C2(CCN(c3ccccn3)C2)C1 (stereo not drawn),-12.88
8,CN(C)c1nccc(C2CCCCN2Cc2cnn3cccnc23)n1 (stereo not drawn),74.52
9,CC(C)(C)c1noc(CCC(=O)N(CC2CCOC2)C2CC2)n1 (stereo not drawn),7.667
10,O=C(c1ccc(N2CCCCCC2)nn1)N1CCc2ccccc21,130.8
11,c1ccc(O[C@H]2COCCN(Cc3c[nH]c4ccccc34)C2)cc1,61.61
12,Cc1cccc(CN2C[C@@H](CN3CCCN(C)CC3)[C@@H](CO)C2)n1,16.72
13,O=C(Cc1ccccn1)N1CCC2(CC1)[C@H](O)C[C@@H]2O,131.3
14,N#CCCCS(=O)(=O)N1CCC(CSc2ccccc2)C1 (stereo not drawn),-3.001
15,Cc1ccsc1[C@@H]1CCN(C(=O)CCCn2cncn2)C[C@H]1O,10.3
16,N#Cc1cn(C2CC2)c(=O)n(Cc2ncc(-c3cccs3)o2)c1=O,18.42
17,Cc1cnc(CCNC(=O)NCCOc2ncccc2Cl)s1,-4.9
18,Cc1nc(CN(C)C2CCN(CCn3cc(C#N)cn3)C2)no1 (stereo not drawn),105.6
19,CN(C)c1ncccc1CNS(=O)(=O)c1ccc(F)cc1F,106.1
20,Cc1cc(C)c(CN2CCCC23Cc2ccccc2CNC3=O)c(C)c1 (stereo not drawn),111.5
21,O=C(C1CCOCC1)N1C[C@H]2CC[C@@H]1CN(C1Cc3ccccc3C1)C2,13.64
22,O=C(C1CCCC1)N1C[C@@H]2CCN(c3cccnc3)C[C@@H]2C1.O=C(O)C(F)(F)F,-15.19
23,O=C1[C@@H]2CCN(CC3CCOCC3)C[C@@H]2OCCN1c1ccccc1,-22.15
24,CN(Cc1cccnc1)C[C@H]1CC[C@@H](Cc2ccc3c(cnn3C)c2)O1,-1.235
25,CC(C)c1nnc(CN2C(=O)OC[C@@H]2C(C)C)o1,-6.188
26,Cc1n[nH]cc1CNCC(c1ccsc1)N(C)C (stereo not drawn),26.65

row,Structure (SMILES),Percent Effect [%]
1,Cc1cc(Cn2cc(C#N)c(=O)c3ccccc32)no1,6.304
2,O=C(O)CCc1cc2n(n1)CCN(Cc1cnc(N3CCCC3)nc1)C2,-15.82
3,COCCCN1CC2(CCCN(c3ncc4nc[nH]c4n3)C2)CCC1=O (stereo not drawn),-4.995
4,CCc1cnc(CNC(=O)NCCCO)s1,97.97
5,OCC(CO)N1CCC(c2nccnc2Nc2cnccn2)CC1,132.8
6,Cn1ccnc1CN1CCN(Cc2cc(-c3ccccc3)no2)CC1,10.9
7,Clc1ccc(OCCNC2(c3ccc(Br)cc3)CCOCC2)cc1,18.48
8,CCOC(C)c1noc(CN(C)C(=O)c2ccncc2)n1 (stereo not drawn),-13.27
9,CNC(=O)c1cn2cc(-c3ccccc3Cl)n(CC=C(C)C)c(=O)c2n1,16.22
10,O=C1N(CCc2ccccc2)CCCC12CCN(C(CO)CO)C2 (stereo not drawn),-2.358
11,Fc1ccc(CN2CCCC2c2cncc(-n3ccnc3)n2)cc1 (stereo not drawn),-7.107
12,Cn1ncc2c(=O)[nH]c(CN3CCCC3CC(C)(C)C)nc21 (stereo not drawn),114.1
13,CC1Cc2ccccc2N1Cc1occc1C(=O)NCC(=O)N(C)C (stereo not drawn),-8.438
14,COc1ccc(CCC(=O)NCc2cc(C)on2)cc1,0.6679
15,CC(C)N1CCC(Cc2cncc(-c3cc(F)ccc3C(=O)O)n2)C1 (stereo not drawn),135
16,CC1(C)CNC(=O)c2nc(CCN3CCC(C(N)=O)CC3)[nH]c2C1,-47.56
17,O=C(C1=CCCCC1)N1CCC2(CC1)COC(COc1ccccn1)C2.O=C(O)C(F)(F)F (stereo not drawn),-10.4
18,COC1CCCN(C(=O)NCCCF)C1 (stereo not drawn),5.737
19,COc1cccc(CN2CCN(c3cccc(C(C)C)n3)CC2)c1F,77.06
20,CN(C)c1ccc(C(=O)N2Cc3cnc(C(C)(C)C)nc3C2)cc1,19.06
21,CC1(C)CNC(=O)c2nc(-c3nnn[nH]3)[nH]c2C1,23.12
22,CN(C)C(=O)CSc1nnc(CCNC(=O)OC(C)(C)C)o1,15.65
23,COc1cc(CN2CCCC[C@]3(C)NC(=O)CC[C@H]23)ccc1F,73.04
24,COc1ccc(CN2C[C@@H]3OCC(=O)N(CC(N)=O)[C@@H]3C2)cc1,-8.877
25,Cc1cccc(CNC2CC(=O)N(CCc3cccc(Cl)c3)C2)n1 (stereo not drawn),115.9
26,CCOCCN1CCN(CC(O)c2cc(Cl)ccc2Cl)CC1 (stereo not drawn),18.57

row,Structure (SMILES),Percent Effect [%]
1,CC(c1ncc(C(C)(C)C)o1)N1CCN(c2ccncc2)CC1 (stereo not drawn),-9.491
2,CNC(=O)[C@@H]1C[C@@H](N)CN1C(=O)CCSCc1ccc(F)cc1,-13.45
3,Cc1cc(C)n(C2CN(c3nc(-c4ccncc4)nc4c3CCC4)C2)n1,-1.448
4,COc1nc(C)c(C(=O)N2CCc3[nH]nc(C4CCCC4)c3C2)s1,-0.6209
5,Cn1nccc1-c1cnc2n1CCC21CCN(C(=O)C2(C)CC2)CC1,98.02
6,c1csc(CN2CCc3nc(N4CCOCC4)nc(NC4CC4)c3C2)n1,-41.6
7,CNc1nc2c(s1)C(=O)CN(C(=O)NCc1ccccc1)C2,-1.017
8,COc1ccccc1CN1CC[C@H]2C[C@@H](C(=O)N3CCCC3)O[C@H]2C1.O=C(O)C(F)(F)F,2.639
9,CN(C)CC(=O)N1CCc2ncnc(-c3ccoc3)c2CC1,-8.225
10,COc1ccc(CNC(=O)NCc2cc(C)oc2C)cc1,2.864
11,CN(Cc1ccc(F)cc1)Cc1nc(-c2cnccn2)no1,-0.4176
12,COc1cccc(C(=O)NCCCN2CCc3ccccc3C2)c1OC,-7.552
13,Cl.O=C(C1CCCCC1)N1CCC2(CC1)CNCc1ccccc12,2.33
14,O=C(O)CSc1nnc(-c2ccn[nH]2)n1-c1ccccc1C(F)(F)F,-29.49
15,O=C1CCC(=O)N1c1nn(Cc2ccc(F)cc2)cc1Cl,96.9
16,Cc1nnc2n1CCN(C(=O)c1cc(Cl)c[nH]1)C2,-1.056
17,CC(C)OCCCNC(=O)NC(C)c1ccc(-n2cncn2)cc1 (stereo not drawn),21.75
18,CSCC[C@@H](CO)Nc1ccc(-c2nc(C3CC3)no2)cn1,-21.62
19,CCC[C@@H]1CN(C(=O)c2cnc3ccccc3c2)C[C@H]1NS(C)(=O)=O,-44.49
20,Cc1cccc(CN2CCCC2(C(N)=O)c2cnccn2)n1 (stereo not drawn),94
21,Cc1csc(C2CCCCN2C(=O)CCCn2cncn2)n1 (stereo not drawn),-9.865
22,COc1ccc2nnc(CCCC(=O)NCc3cccn3C)n2n1,11.78
23,NS(=O)(=O)N1CCc2ccc(NC(=O)Cc3ccccc3F)cc21,-18.89
24,COCC1CCN(S(=O)(=O)N2C[C@H](c3ccccc3)[C@@H](N)C2)CC1,-1.102
25,CC(CNC(=O)c1cccc(-n2cccn2)n1)Cn1ccnc1 (stereo not drawn),-7.743
